The list is not random: actives were taken first. Their share in the collection is about 7.3%.
VACV Venus inh: vaccinia inhibition (Venus reporter); AID 720580; 330,000 tested, 0.46% active; Potency, µM (highest dose often 36.5 µM), without a hit: at the highest dose activity change, negative = inhibition, most hits filed as inhibitors; Vaccinia virus Venus reporter expression, fluorescence; calls by dose curve; tested in A549 cells; further: potency means the concentration at half of the fitted maximal effect; nearly all actives have a fitted effect of over 30% in size
FMDV antiviral: antivirals against foot and mouth disease virus | Potency, µM (highest dose often 57.9 µM), inactives show at the highest dose activity change, negative = inhibition, hits mostly inhibitors | AID 1159524 | 410,000 tested, 1.2% active | FMDV antiviral cell-based qHTS; calls by dose curve; tested in HEK293T cells; further: read-out not given here; potency means the concentration at half of the fitted maximal effect; nearly all actives have a fitted effect of over 45% in size
HCMV inh: blocks human cytomegalovirus replication | HFF cells, HCMV-luciferase reporter, 72 h; hits give low values | 410,000 tested, 4.5% active | activity change, negative = inhibition, % at 57.5 µM; in the data active means activity change below about -60%; inconclusive means no clear call, values can overlap the other calls; inactive means above about -39%
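Compounds were evaluated in HFFs infected with an HCMV luciferase reporter virus (MOI 1 PFU/cell). Luciferase in lysates collected 72 h post infection served as the replication measure.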
HCV inh: inhibitors of hepatitis C virus infection; Huh7.5.1 HCVcc-Cre infection, luciferase reporter, 44 h; AID 651820; Potency, µM (titrated, usually from 41.8 µM), without a hit: at the top dose activity change, negative = inhibition, hits mostly inhibitors; 340,000 tested, 3.4% active; active means well fitted inhibition curve with a large enough effect; inconclusive means small, poorly fitted or top-dose-only effect, or another doubt; inactive means no such curve, though single readings can be large or run the other way; further: potency means the concentration at half of the fitted maximal effect
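1,000 cells/well; 4 h culture; + compound; + HCVcc-Cre (~0.5 moi); 44 h; luciferase substrate, RT 15 min; read 15 sec.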
Vaccinia mCherry: inhibitors of vaccinia virus infection (mCherry reporter signal). Vaccinia virus mCherry reporter infection, fluorescence. Potency, µM (titrated, usually from 36.5 µM), for the others: top-dose activity change, negative = inhibition, hits mostly inhibitors. 310,000 tested, 0.63% active. AID 720579; calls by dose curve; tested in A549 cells; further: potency means the concentration at half of the fitted maximal effect; nearly all actives have a fitted effect of over 35% in size
The depositor's hits bear a star; i = inactive; ? = inconclusive; . = no result shown; ! = a repeat was not active; [ ] = another dose, or the depositor's remark. On the % scale 0 is the no-effect control and ±100 the full control effect.

SMILES	VACV Venus inh	FMDV antiviral	HCMV inh	HCV inh	Vaccinia mCherry
COc1ccccc1N1CCN(Cc2cc(COC(C)C)c3cccnc3c2O)CC1	?	-16.1%	-84.9*	.	?
O=C(NN1C(=O)NC2(CCCCC2)C1=O)c1cc2cc(Cl)ccc2o1	.	-5.4%	-6.4	3.8%	.
CC(=O)Oc1c(I)cc(I)cc1C(=O)Nc1ccc(Cl)cc1	?	?	-99.0*	?	10µM*
O=C(Oc1c(CN2CCOCC2)cc(Cl)c2cccnc12)c1ccccc1Cl	5.62µM*	-19.2%	-98.0*	?	3.55µM*
CC(=O)Nc1cccc(/C(C)=N/NC(=O)c2ccc(O)cc2)c1	-10.0%	1.5%	-23.3	8.8%	-13.5%
OCC1OC(C(N=Nc2ccccc2)=NNc2ccccc2)C(O)C1O (stereo unspecified)	.	.	33.5	.	.
O=C(NC(Cc1cccc(F)c1)C(=O)O)C1CCCCC1 (stereo unspecified)	4.7%	-14.4%	-4.4	2.82µM*	-10.6%
CC(=O)OCOC(c1ccc2ccccc2c1)P(=O)(OCOC(C)=O)OCOC(C)=O (stereo unspecified)	-8.0%	-7.9%	.	.	-9.8%
CC1(C)Cc2nc3sc4c(SCC(=O)NCc5ccco5)ncnc4c3cc2CO1	?	-26.8%	9.4	14.1µM*	.
COc1ccccc1C=NNc1ccc([N+](=O)[O-])cn1	-1.3%	2.3%	20.0	9.2%	-14.8%
Cc1ccc(-n2c(N)c(C(=O)Nc3c(C)n(C)n(-c4ccccc4)c3=O)c3nc4ccccc4nc32)cc1	-9.4%	-3.0%	?	11.2µM*	-27.1%
Cc1ccc2cc(CN(CC3CCCO3)C(=O)NC3CCCCC3)c(=O)[nH]c2c1C (stereo unspecified)	.	-19.7%	?	-28.6%	.
CC(C)NC(=O)c1ccc2c(c1)nc1n2CCCCC1	-7.5%	28.7%	68.9	.	-10.1%
CCN(CC)C(C)CN1c2ccccc2Sc2ccccc21 (stereo unspecified)	?	28.2µM*	.	.	-29.1%
Cc1nn(-c2ccccc2)c(C)c1/C=N/NC(=O)c1cc(C(C)(C)C)[nH]n1	?	0.0%	9.0	?	.
CC1=C(C(=O)Nc2cccnc2)C(c2cccc(O)c2)n2nc(SCc3ccccc3)nc2N1 (stereo unspecified)	-3.2%	-19.7%	4.6	.	2.8%
O=S(=O)(NCc1ccccc1)NCc1ccccc1	-9.7%	21.4%	-68.4*	3.1%	-3.5%
CCSc1nnc(NC(=O)C(C)(C(F)(F)F)C(F)(F)F)s1	.	-20.8%	-65.9*	?	.
CCc1nc(-c2cc3ccc(C)cc3[nH]c2=O)no1	.	59.6%	-70.9*	19.0%	.
COc1ccc(N2C(=O)C3CCCN3C2c2ccccc2F)cc1 (stereo unspecified)	-11.7%	-1.6%	-2.7	7.0%	-14.7%
CCCC[C@H](CN[C@@H](CNC)[C@H](C)CC)NCCC12CCC(CC1)C2	22.4µM*	-2.3%	-96.5*	?	22.4µM*
CCOC(=O)c1nnn(C(CC)C(=O)Nc2ccc(F)cc2)c1C(=O)OCC (stereo unspecified)	-2.7%	-26.9%	10.0	.	1.5%
COc1ccc(OCC(=O)OCc2cc(=O)n3nc(C4CC4)sc3n2)cc1	-3.4%	-3.6%	14.9	.	-7.4%
COc1ccc(-c2c(C)[nH]n3c(=O)c(Cc4ccccc4)c(C)nc23)cc1OC	-20.7%	-4.0%	-23.6	?	-13.0%
O=C(NCCc1ccc(Cl)cc1)c1ccc(CS(=O)(=O)Cc2ccc(Cl)cc2)o1	-14.0%	1.5%	106.7	.	-14.1%
SMILES	VACV Venus inh	FMDV antiviral	HCMV inh	HCV inh	Vaccinia mCherry
O=c1c(-c2cccs2)nc2cnc(N3CCOCC3)nc2n1-c1ccccc1	.	-16.5%	.	.	.
CC(Nc1ncnc2ccccc12)c1ccccc1 (stereo unspecified)	-24.5%	?	-82.4*	4.47µM*	i
COc1c(O[C@@H]2O[C@H](CO)[C@@H](O)[C@H](O)[C@H]2O)cc2c(c1OC)-c1ccc(SC)c(=O)cc1C(NC(C)=O)CC2 (stereo partly specified)	-7.0%	-24.1%	-22.7	-4.6%	-11.8%
COc1ccc(-c2nc(C)c(CCNC(=O)C(=O)Nc3cc(C)cc(C)c3)s2)cc1OC	-2.7%	-21.6%	14.4	.	-0.9%
c1ccc(CN2CCN(c3ncccn3)CC2)cc1	-5.1%	-15.2%	-17.0	9.9%	-11.1%
CCCCNC(=O)Cn1c(SCc2ccccc2C)nc2ccncc21	-8.5%	.	.	.	22.0%
O=C(O)CN1C(=O)/C(=C\c2cc([N+](=O)[O-])ccc2OCc2ccccc2Cl)SC1=S	4.5%	6.1%	-18.2	-5.7%	-0.6%
COc1ccc(OCC(=O)Nc2ccc3c(c2)nc(CCN2CCC(C)CC2)n3C)cc1	.	10.6%	-27.1	16.1%	.
CN(C(=O)COC(=O)c1cc(-c2ccc(Cl)s2)nc2ccccc12)C1CCS(=O)(=O)C1 (stereo unspecified)	.	-6.8%	-28.4	10µM*	.
COc1ccc(CCNC(=O)Cn2nc(C)c3c(C)n(-c4ccccc4)nc3c2=O)c(OC)c1	.	-24.2%	-0.7	?	.
C/C=C/C(=O)Nc1cccc(C2=NOC3(C2)C[C@@H](C(N)=O)N(C(=O)c2cc([N+](=O)[O-])cc([N+](=O)[O-])c2C)C3)c1 (stereo partly specified)	-9.6%	2.6%	-74.2*	7.1%[8.37 µM]	i
COc1ccc(CCNC(=O)C2CCCN(Cc3nc(-c4ccccc4C)oc3C)C2)cc1OC (stereo unspecified)	.	?	-21.3	?	.
CCOC(=O)c1c(NC(=O)CSc2cn(CCNC(=O)c3ccc(OC)c(OC)c3)c3ccccc23)sc2c1CCCC2	-23.6%	0.0%	-18.7	.	-17.5%
Cc1ccc(-c2nc(CS(=O)CC(=O)NCCCN3CCN(Cc4ccccc4)CC3)c(C)o2)cc1 (stereo unspecified)	?	-22.7%	-75.5*	10µM*	?
CC1Oc2cc3c(-c4c(O)cc(O)c5c(O)c6c(cc45)OC(C)C(C)C6=O)c(O)cc(O)c3c(O)c2C(=O)C1C (stereo unspecified)	3.98µM*	?	.	?	?
COC(C[C@@H](O)CC(=O)COCc1ccccc1)OC	-2.3%	-11.1%	4.3	2.82µM*	-10.1%
COc1ccc(C(=O)COC(=O)c2cc([N+](=O)[O-])ccc2N2CCOCC2)c(OC)c1	-12.8%	-18.9%	18.4	1µM*	-18.5%
Cn1c(SCc2ccccc2)nnc1C1CCCN(Cc2cccc3ncccc23)C1 (stereo unspecified)	-6.6%	-11.4%	.	.	-8.7%
COc1ccc(OC)c(/C=C/c2ccnc3ccccc23)c1	-20.9%	-7.0%	-98.3*	?	-8.2%
Cc1ccc(NC(=O)C2CCN(S(=O)(=O)c3cccs3)CC2)cc1C	-8.4%	?	.	?	.
OCCNCC(O)CN1c2ccccc2Sc2ccccc21 (stereo unspecified)	-17.7%	?	-17.6	-1.8%	?
CC12CC[C@H]3[C@@H](CCC4(O)C[C@H](O)CCC34/C=N/NC(=O)c3ccccc3[N+](=O)[O-])C1(O)CCC2C1=CC(=O)OC1 (stereo partly specified)	10µM*	-23.4%	-77.7*	-4.4%	?
O=C1/C(=C\c2cc([N+](=O)[O-])ccc2O)SC(=S)N1Cc1ccc(Cl)cc1	.	?	-76.8*	?	.

From PubChem BioAssay
